Measured values reported in PubChem BioAssay AID743314 (Broad Institute, 2014).
Entries with a potency or affinity are not part of this list. Records with an inconclusive call do not appear. Values without a mark were called inactive.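 Rule for the calls: active = fitted half-maximal concentration no higher than twice the top tested dose, in every repeat run; inconclusive = repeat runs disagree, poor fit, or flat partial inhibition; inactive = the rest.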

What follows are compounds tested against Endoplasmic reticulum aminopeptidase 1 (Homo sapiens) (UniProt Q9NZ08) (assay: inhibition of human ERAP1 enzyme activity – biochemical, cherry-pick, set 2, plate reader, dose response (AID 743314;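 note: 0% = neutral control wells and -100% = L-leucinethiol positive control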)). Details: Recombinant ERAP1, Leu-AMC fluorescence, 60 min; series mostly up to 11 µM; activity change, negative = inhibition: at the top concentration.
Endoplasmic reticulum aminopeptidase 1 (Homo sapiens), sequence (Q9NZ08 whole entry, looked up): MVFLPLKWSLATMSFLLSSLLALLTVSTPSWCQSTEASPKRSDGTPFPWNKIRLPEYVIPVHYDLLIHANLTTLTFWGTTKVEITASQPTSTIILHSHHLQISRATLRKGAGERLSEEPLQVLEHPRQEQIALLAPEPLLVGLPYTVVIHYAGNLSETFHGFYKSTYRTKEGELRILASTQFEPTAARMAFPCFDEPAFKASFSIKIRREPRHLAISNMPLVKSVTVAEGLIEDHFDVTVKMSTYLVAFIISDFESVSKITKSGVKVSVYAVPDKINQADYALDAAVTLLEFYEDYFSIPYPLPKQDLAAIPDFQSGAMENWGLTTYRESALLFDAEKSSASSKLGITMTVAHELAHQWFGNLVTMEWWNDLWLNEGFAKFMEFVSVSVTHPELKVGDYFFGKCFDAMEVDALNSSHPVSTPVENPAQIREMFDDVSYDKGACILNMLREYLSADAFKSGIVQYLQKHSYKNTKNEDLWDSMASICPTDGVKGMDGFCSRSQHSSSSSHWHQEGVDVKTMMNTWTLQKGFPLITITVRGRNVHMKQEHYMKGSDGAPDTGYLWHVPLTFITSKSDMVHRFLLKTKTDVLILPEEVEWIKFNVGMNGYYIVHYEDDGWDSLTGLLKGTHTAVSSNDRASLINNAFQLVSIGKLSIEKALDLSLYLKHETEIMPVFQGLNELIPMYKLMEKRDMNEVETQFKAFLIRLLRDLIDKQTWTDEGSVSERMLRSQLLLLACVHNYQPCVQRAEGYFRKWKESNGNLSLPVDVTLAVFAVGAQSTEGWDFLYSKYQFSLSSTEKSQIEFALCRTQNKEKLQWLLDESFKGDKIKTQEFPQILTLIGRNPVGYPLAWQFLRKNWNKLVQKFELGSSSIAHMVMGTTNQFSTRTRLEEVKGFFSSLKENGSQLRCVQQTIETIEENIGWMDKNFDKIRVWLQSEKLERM

SMILES | activity change, negative = inhibition [%]
COc1ccc(CN(C)C[C@@H]2OCCCC[C@H](C)Oc3ccc(NS(=O)(=O)c4cccs4)cc3C(=O)N([C@H](C)CO)C[C@@H]2C)cc1 | 48.1
CCOC(=O)c1c(NC(=O)COC(=O)CCNS(=O)(=O)c2ccccc2)sc(C(=O)NC)c1C | -4.58
CN(C)C(=O)c1cccc(-c2ccc3c(c2)[C@@H]2[C@@H](CCN2Cc2nccs2)[C@@H](CO)N3)c1 | 33.6
Cc1noc(C)c1S(=O)(=O)Nc1ccc2c(c1)C(=O)N([C@H](C)CO)C[C@@H](C)[C@@H](CN(C)CC1CCCCC1)OCCCC[C@@H](C)O2 | 51.1
C[C@H](CO)N1C[C@H](C)[C@@H](CN(C)C(=O)Nc2ccccc2)Oc2ccc(NC(=O)c3ccncc3)cc2C1=O | -11.5
CC(C)[C@H](NC(N)=O)C(=O)NNC(=O)COc1cccc(C(F)(F)F)c1 | -4.59
COc1ccc2c3c([nH]c2c1)[C@H](CO)N(CC1CC1)CC31CCN(C(=O)c2ccccc2F)CC1 | 30.8
COc1ccc(C#Cc2cccc(-c3nc(C(=O)N4CCN(C)CC4)cc4c3[C@@H](CCO)N(S(=O)C(C)(C)C)C4)c2)cc1OC (some centres undefined) | 37.6
N#Cc1c(N)n(CCNC(=O)c2ccccc2)c2nc3ccccc3nc12 | 46.6
COc1ccc(CN(C)C[C@@H]2Oc3c(NC(=O)NC4CCCCC4)cccc3C(=O)N([C@H](C)CO)C[C@H]2C)cc1 | 17.6
CSc1cccc(NC(=O)CCCNC(=O)c2ccc(Cl)cc2)c1 | 9.95
COc1ccc(CN(C)C[C@H]2Oc3ccc(NS(=O)(=O)c4ccc(C)cc4)cc3C(=O)N([C@@H](C)CO)C[C@@H]2C)cc1 | 20.6
COc1ccc(-c2cc(=O)oc3cc(OC(C)C(=O)NC(Cc4c[nH]c5ccc(O)cc45)C(=O)O)ccc23)cc1 (centres undefined) | -13
COc1ccc(CN(C)C[C@H]2OCCCC[C@H](C)Oc3ccc(NS(=O)(=O)c4cccs4)cc3C(=O)N([C@H](C)CO)C[C@@H]2C)cc1 | 50.9
CN(C)C(=O)[C@H]1[C@H](CO)[C@H]2Cn3c(cccc3=O)[C@@H]1N2CC1CCCC1 | 31.6
C[C@@H]1CN([C@H](C)CO)C(=O)c2cccc(NS(=O)(=O)c3ccc(Cl)cc3)c2O[C@@H]1CN(C)C(=O)Nc1ccccc1 | 28.6
Cc1ccc(S(=O)(=O)N2CCN(C(=O)COC(=O)c3ccc(Cl)c(S(N)(=O)=O)c3)CC2)c(C)c1 | -9.71
O=C(C[C@H]1CC[C@@H]2[C@H](COC[C@@H](O)CN2C(=O)Nc2cccc(Cl)c2)O1)N1CCCCC1 | 63.7
O=C(CSc1n[nH]c(-c2cccs2)n1)NC1CCS(=O)(=O)C1 (centres undefined) | -13.5
Cc1noc(C)c1NC(=O)N(C)C[C@@H]1Oc2c(NC(=O)Nc3ccc(F)cc3)cccc2C(=O)N([C@H](C)CO)C[C@H]1C | 45.2

SMILES | activity change, negative = inhibition [%]
COc1ccc2c3c([nH]c2c1)[C@@H](CO)N(Cc1ccccc1)CC31CN(C)C1 | -25.8
CCn1cnc2c1c(=O)n(CC(=O)NCC(F)(F)F)c(=O)n2Cc1ccccc1 | -0.513
COc1ccc(CN(C)C[C@@H]2OCCCC[C@H](C)Oc3ccc(NS(=O)(=O)c4cccs4)cc3C(=O)N([C@@H](C)CO)C[C@H]2C)cc1 | 44.6
C[C@@H]1CN([C@@H](C)CO)C(=O)c2cc(-c3ccc(F)cc3)cnc2O[C@@H]1CN(C)CC1CCCCC1 | 20.9
CC(Sc1nnc(-c2cccnc2)n1C)C(=O)N1CCOCC1 (centres undefined) | -6.46
Cc1cc(C)cc(N2CC(c3nc4ccccc4n3C)CC2=O)c1 (centres undefined) | -5.2
COCCN(CC(=O)Nc1cccc(C)c1C)C(=O)CN1C(=O)NC2(CCCCC2)C1=O | -11.9
C=CCn1nnnc1SCC(=O)Nc1cccc(C(F)(F)F)c1 | 9.34
C[C@H](CO)N1C[C@H](C)[C@@H](CN(C)S(=O)(=O)c2ccccc2)Oc2ccc(NC(=O)CCN3CCOCC3)cc2C1=O | 17.7
COc1ccc(CN(C)C[C@H]2OCCCC[C@@H](C)Oc3ccc(NS(=O)(=O)c4cccs4)cc3C(=O)N([C@H](C)CO)C[C@@H]2C)cc1 | 42.7
C[C@H](CO)N1C[C@H](C)[C@H](CN(C)S(=O)(=O)c2ccccc2)Oc2ccc(NC(=O)CCN3CCOCC3)cc2C1=O | 13.5
Cc1noc(C)c1NC(=O)N(C)C[C@@H]1Oc2c(NC(=O)Nc3ccccc3)cccc2C(=O)N([C@H](C)CO)C[C@@H]1C | 47
CN1CCN(S(=O)(=O)c2cccc(C(=O)Nc3cc(Cl)ccc3N3CCOCC3)c2)CC1 | 2.71
Cc1ccc(NC(=O)C2CCCN2C(=O)c2cccs2)c(C)c1 (centres undefined) | -10.6
CCOCc1c(C(=O)Nc2ccc(OC)nc2)oc2ccccc12 | 1.18
Cn1c(=O)[nH]c(=O)c2c1[nH]c(=S)n2Cc1ccccc1 | -25
Cc1nc2ccc(NC(=O)c3ccc(=O)[nH]c3)cc2s1 | -4.05
Cc1cc(C)n2nc(C(=O)Nc3ccc(N4CCOCC4)cc3)nc2n1 | -17.4
COCc1cn(CC[C@@H]2CC[C@H](NC(=O)CCN3CCCCC3)[C@H](CO)O2)nn1 | 19.3
